Screens as filed in PubChem.
TIM10 inh: inhibits growth of TIM10 yeast strain; S. cerevisiae TIM10 strain growth, BacTiter-Glo luminescence, 24 h; inhibition, % at 10 µM; hit rate 1.4% among 330,000;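 active = inhibition of 40% or more at the single tested concentration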;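 note: wild-type TIM10 isogenic control strain grown at permissive 25 °C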
tim23-1 inh: tim23-1 yeast growth inhibition; S. cerevisiae tim23-1 growth, BacTiter-Glo luminescence, 24 h; inhibition, % at 20 µM; hit rate 1.3% among 330,000; AID 463212;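 active = growth inhibition of the mutant yeast at or above 50%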;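 note: temperature-sensitive mutant grown at 25 °C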
NLRP3 yeast inh: NALP3 inhibition in yeast. Yeast reconstituted NLRP3/ASC/caspase-1, beta-gal luminescence, 24 h. inhibition, % at 10 µM. hit rate 0.39% among 330,000. AID 2825;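 active = inhibition of 50% or more; inactive = inhibition below 50%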
PfHsp90 set2: inhibits growth of yeast expressing Plasmodium falciparum Hsp90; S. cerevisiae expressing PfHsp90, BacTiter-Glo ATP, 48 h; yeast lacking PDR1 and PDR3 efflux regulators; inhibition, % at 9.4 µM; hit rate 0.32% among 310,000; AID 504621;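 active = every replicate shows inhibition above about 80%, whatever the replicate mean, limit read from the data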
tim10-1 inh: inhibits growth of tim10-1 mutant yeast; S. cerevisiae tim10-1 ts strain growth, BacTiter-Glo, 24 h; inhibition, % at 20 µM; hit rate 2.2% among 330,000; AID 463190;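 active = inhibition of at least 40%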;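 note: mutant grown at 25 °C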
tim10-1 confirm: confirmation of tim10-1 mutant yeast growth inhibitors | hit rate 56% among 7,400 | shares compounds with tim10-1 inh | S. cerevisiae tim10-1 ts strain growth, BacTiter-Glo, 24 h | inhibition, % at 20 µM;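 active = inhibition of yeast growth at or above a set limit in either of two repeat tests at 20 µM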;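 note: tim10-1 mutant grown at permissive 25 °C to find synthetic lethal compounds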
A number is an active result; – = inactive; · = not tested or not shown. An excerpt weighted towards active compounds, which were near 3.7% of everything screened.

SMILES	TIM10 inh	tim23-1 inh	NLRP3 yeast inh	PfHsp90 set2	tim10-1 inh	tim10-1 confirm
N[C@H]1CONC1=O	–	–	–	·	–	·
N#C/C(=C\C=C\c1ccccc1[N+](=O)[O-])C(=O)NCc1ccccc1	–	–	–	–	45	35
CCOc1ccccc1C1N=C(c2ccc(OC)cc2)CC(c2ccccc2O)N1 (stereo not given)	–	–	–	–	44.3	–
Cc1oc(=O)c(NC(=O)c2ccc(Cl)cc2)cc1C(=O)c1ccccc1	–	–	–	–	56	57
COCCn1c(N)c(C(=O)OCc2ccccc2)c2nc3ccccc3nc21	–	–	–	·	42.7	–
COc1cc(C(=O)N2CCN(Cc3ccccc3C(F)(F)F)CC2)cc(OC)c1OC	–	–	–	–	43	–
COc1ccc(CNC(=O)Cn2ccc3cc(S(=O)(=O)N4CCCC4)ccc32)cc1OC	–	–	–	–	–	·
Cc1cc(C)c2nc(N3CCCN(C(=O)c4ccco4)CC3)c(C#N)cc2c1	–	–	–	–	47	32
CCSc1sccc1C1C(C#N)=C(N)N(c2cccnc2)C2=C1C(=O)CC(C)(C)C2 (stereo not given)	–	–	–	–	–	·
Cc1oc(-c2cccc(Cl)c2)nc1CN1CCCC(C(=O)NC(C)c2ccc3c(c2)OCCO3)C1 (stereo not given)	–	–	–	–	–	·
O=C(CCCn1nnc(-c2cccnc2)n1)c1ccc(F)cc1	–	–	–	–	–	·
Cc1ccc(C)c(NC(=S)NNC(=O)c2csc3c2CCC(C)C3)c1 (stereo not given)	–	–	–	–	44	34
COc1ccc(-c2nc(C3CCCCC3)c3cc(OC)ccc3n2)cc1	–	–	–	–	–	·
CCCC(=O)NC(c1ccco1)c1cc([N+](=O)[O-])c2cccnc2c1O (stereo not given)	–	–	–	–	–	·
COc1ccc(OC)c(NC(=O)CN2C(=O)C(=O)N(Cc3ccccc3)C2=O)c1	–	–	–	–	–	·
O=C(COc1ccc(Cl)cc1Cl)N/N=C/c1ccc[nH]1	–	–	–	–	44.2	–
COCCn1c(-c2ccc(Br)cc2)csc1=Nc1cccnc1	–	–	–	·	42	–
CN1CCN(CCCN2c3ccccc3Sc3ccc(C(F)(F)F)cc32)CC1	–	–	–	–	42	–
Cc1ccccc1OCC(=O)NNC(=S)NC(=O)c1ccccc1[N+](=O)[O-]	–	–	–	–	42	–
COC1=C(Nc2ccc(OC)cc2)C(=O)c2ccccc2C1=O	–	–	–	–	40	–
CC(=O)Nc1ccc2nc(-c3ccc(Br)o3)[nH]c2c1	–	–	–	–	–	·
Cc1ccc(C(=O)NCC(c2ccco2)N2CCc3ccccc32)cc1 (stereo not given)	–	–	–	·	–	·
O=C(CCC(=O)N1CCN(Cc2ccc(F)cc2)CC1)Nc1nnc(C2CCCCC2)s1	–	–	–	–	–	·
COc1ccc(NC(=O)C2=CC(c3cccs3)=NS(=O)(=O)N2C)cc1	–	–	–	–	–	·
CCOC(=O)N1CCN(Cc2cc(=O)oc3ccc4ccccc4c23)CC1	–	–	–	–	–	·
SMILES	TIM10 inh	tim23-1 inh	NLRP3 yeast inh	PfHsp90 set2	tim10-1 inh	tim10-1 confirm
CCCCN1c2ccccc2N(CCCO)c2cc(C)nnc21	–	–	–	–	44.8	–
CC(C)(C)NC(=O)NC(=O)COc1ccc(Br)cc1Br	–	–	–	–	46.0	33.6
Cc1ccc(S(=O)(=O)N2C[C@@H]3[C@H]4CC[C@H](C4)[C@@H]3[C@@H](C)[C@@H]2c2ccco2)cc1	–	–	·	–	–	·
Nc1c(C(=O)N/N=C/c2ccc([N+](=O)[O-])cc2)cnn1-c1ccccc1	–	–	–	–	–	·
CC(C)c1cc(-c2cc(C(=O)NCc3ccccc3)on2)nc(NCC2CC2)n1	–	–	–	–	44	–
CC1CCc2c(sc(N)c2C(N)=O)C1 (stereo not given)	–	–	–	·	40.8	–
O=C(CN1CCN(Cc2ccc(F)cc2)CC1)NCc1ccccc1	–	–	–	–	–	·
O=C(Nc1cc(F)ccc1F)C1CCN(S(=O)(=O)c2cccc3nonc23)CC1	–	–	–	–	–	·
